What all share (format): functional
The subject of assay [1] is Plasmodium falciparum. Description: GSK_TCMDC: Inhibition of Plasmodium falciparum 3D7 in whole red blood cells, using parasite LDH activity as an index of growth. Test compounds present at 2uM.
Assay [2] relates to Plasmodium falciparum. As to the kind of experiment: GSK_TCMDC: Inhibition of Plasmodium falciparum Dd2 in whole red blood cells, using parasite LDH activity as an index of growth. Test compounds present at 2uM.
A further assay concerns HepG2. As to the kind of experiment: GSK_TCMDC: Percent inhibition of human HepG2 cell line. Test compounds present at 10uM.

In the case of `Cc1ccoc1C(=O)Nc1cccc(-c2cccc(-c3nc4cccc(C)c4[nH]3)c2)c1`, the Inhibition – broadly, the change of the read-out against control, counted positive when it falls – with Plasmodium falciparum [1] worked out at 100%; with Plasmodium falciparum [2], 79%; in the assay on HepG2, 17%.
On the same counts, the results for `COc1ccc2nccc([C@@H](O)CN3CCC(NCc4cc5ccccc5s4)CC3)c2c1.O=C(O)C(=O)O` are 97%, 53% and 8%.
For `Cc1cccc2nc(-c3cccc(-c4cccc(CNCc5ccc(S(C)(=O)=O)cc5)c4)c3)[nH]c12.O=C(O)C(F)(F)F`, the Inhibition in the assay on Plasmodium falciparum [1] came to 100%; with Plasmodium falciparum [2], 66%; in the assay on HepG2, 13%.
In the same order, the values of `O=C(Nc1ccc(Br)cc1)N(CCN1CCOCC1)CC(O)COc1ccc(Cl)c(F)c1.O=C(O)C(F)(F)F` (centres undefined) are 98%, 30% and 3%.
In the same order, the values of `COCCOc1cccc(CN2CCC(c3cc4nc(C)cc(C(F)(F)F)n4n3)C2)c1.O=C(O)CC(O)(CC(=O)O)C(=O)O` (centres undefined) are 85%, 74% and 25%.
In the same order, the values of `O=C(/C=C/c1ccc(Cl)c(Cl)c1)NCCCCCCN1CCN(C(=O)Nc2ccc(C(F)(F)F)cc2)CC1` are 100%, 44% and 42%.
Consider `CCn1c(Sc2ccc(C#N)c([N+](=O)[O-])c2)nnc1-c1cc(OC)cc(OC)c1`, for which the Inhibition with Plasmodium falciparum [1] turned out to be 93%; in the assay with Plasmodium falciparum [2], 82%; in the assay on HepG2 it was 7%.
With `CS(=O)(=O)c1ccc(-c2cnc(N)c(-c3ccc(O)cc3)c2)cc1`, the Inhibition with Plasmodium falciparum [1] was 84%; in the assay with Plasmodium falciparum [2], 94%; in the assay on HepG2, 38%.
For the molecule `Oc1ccc2nc(Nc3ccccc3)nc(NCCc3ccccc3)c2c1`, the figures for the Inhibition in the assay with Plasmodium falciparum [1], with Plasmodium falciparum [2] and with HepG2 were 100%, 100% and 20%, respectively.
Take `Cc1cc(N2CCNCC2)c2cc(NC(=O)Nc3ccc(Cl)c(Cl)c3)ccc2n1.Cl`: the results for the Inhibition with Plasmodium falciparum [1], with Plasmodium falciparum [2] and in the assay with HepG2 were 100%, 86% and 23%, respectively.
In the same order, the values of `O=C(O)C(F)(F)F.c1cncc(CCNCc2ccc(-c3cccc(-c4nc5ccccc5[nH]4)c3)cc2)c1` are 100%, 99% and 39%.
On the same counts, the results for `O=C(Nc1ccsc1C(=O)NC1CCCCC1)c1ccc(F)cc1` are 86%, 11% and 3%.
On the same counts, the results for `COC(=O)c1ccccc1COc1ccc(CC2(NC(=O)[C@H](Nc3ccc(C#N)c4ccccc34)C(C)(C)C)CCCC2)cc1` are 95%, 82% and 1%.
Regarding `O=C(NCCCCN1CCN(c2cccc3c2CCCC3)CC1)c1ccc(NC(=O)c2ccc(Cl)cc2)cc1`, the Inhibition with Plasmodium falciparum [1] is listed as 100%; with Plasmodium falciparum [2], 85%; in the assay on HepG2, 35%.
On the same counts, the results for `Cc1nc(-c2nc(NCCc3c(C)noc3C)ncc2-c2ccsc2)sc1C` are 87%, 85% and 12%.
On the same counts, the results for `COc1ccc2c(NN=Cc3cccc(C)n3)ccnc2c1` are 96%, 51% and 0%.
In the same order, the values of `NC1CCCN(Cc2ccc(-c3ccc(-c4nc5ccccc5[nH]4)s3)cc2)C1.O=C(O)C(F)(F)F` (centres undefined) are 100%, 99% and 40%.
Turning to `Cc1cnccc1/C=C/c1cccc(OCCN2CCc3ccc(S(C)(=O)=O)cc3CC2)c1`, the Inhibition in the assay with Plasmodium falciparum [1] was found to be 93%; in the assay with Plasmodium falciparum [2] it was 80%; with HepG2 it was 9%.
On the same counts, the results for `CC(C)C[C@H](Nc1ccnc(NCC2CCCCC2)n1)C(=O)NCCc1ccccc1.O=C(O)C(F)(F)F` are 88%, 66% and 10%.
On the same counts, the results for `CCCOc1cccc(C(=O)N[C@@H](Cc2ccccc2)[C@H](O)CNCc2ccccc2OC)c1` are 95%, 61% and 11%.
For `O=C(/C=C/c1ccc(Cl)c(Cl)c1)NCCCCCN1CCC(NC(=O)Nc2ccc(Cl)cc2F)CC1`, the results for the Inhibition with Plasmodium falciparum [1], in the assay with Plasmodium falciparum [2] and with HepG2 were 100%, 40% and 100%, respectively.
As for `CCCCCNc1nc(Nc2ccccc2C)nc2ccccc12.Cl`, the Inhibition came to 100% with Plasmodium falciparum [1], 30% with Plasmodium falciparum [2] and 5% in the assay on HepG2.
Turning to `COc1ccc2nccc([C@@H](O)CN3CCC(NCc4ccc(OC)c(NC=O)c4)CC3)c2c1`, the Inhibition with Plasmodium falciparum [1] is listed as 97%; in the assay on Plasmodium falciparum [2] it was 0%; with HepG2 it was 0%.
Turning to `CO/C(=C\C=C\c1cc2cc(Cl)c(Cl)cc2[nH]1)C(=O)NCCCN1CCCC[C@H]1C`, the Inhibition in the assay on Plasmodium falciparum [1] is recorded as 100%; with Plasmodium falciparum [2], 91%; in the assay on HepG2, 41%.
On the same counts, the results for `COc1cc2nc(NCCc3ccccc3)nc(N(C)Cc3ccccc3)c2cc1OC` are 96%, 58% and 31%.
In the same order, the values of `Cc1ccc(-n2ncc(C(=O)Nc3cc(Cl)cc(Cl)c3)c2C2CCNCC2)cc1C.Cl` are 100%, 77% and 65%.
On the same counts, the results for `CCCCCCNC(=O)C1Cc2c([nH]c3ccc(F)cc23)C2(CCN(Cc3ccccc3)CC2)N1` (centres undefined) are 97%, 39% and 11%.
Turning to `CCOc1cc(/C=N/Nc2nc3ccccc3[nH]2)ccc1OCc1ccc([N+](=O)[O-])cc1`, the Inhibition in the assay with Plasmodium falciparum [1] was found to be 100%; in the assay with Plasmodium falciparum [2], 1%; with HepG2, 2%.

Source of the values: ChEMBL document CHEMBL1157539, “Thousands of chemical starting points for antimalarial lead identification” (Nature, 2010).
